Measured values reported in the supplement of paper PMC8728848.
This excerpt belongs to a sample that is enriched for the strongest signals.

Tests used:
Experiment in all cases: glycan array binding signal (z-score within array); higher = stronger binding
Conditions in all cases: glycan notation: IUPAC condensed, linker removed
[1] = target: GlcNAc(b1-2)[GlcNAc(b1-6)]Man(a1-6)[GlcNAc(b1-2)Man(a1-3)]Man(b1-4)GlcNAc(b1-4)[Fuc(a1-6)]GlcNAc
Outline: (§1)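 Glycan array data were curated from 3228 arrays in the Consortium for Functional Glycomics database and kept only where the protein sequence was available. Glycan names were converted to IUPAC-condensed notation, and columns mapping to the same glycan were averaged. The binding signal is a within-array Z-score, averaged across arrays of the same protein sequence at different concentrations or buffers and across linkers. Negative Z-scores can be read as non-binding.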

[2] = target: GlcNAc(b1-2)[GlcNAc(b1-6)]Man(a1-6)[GlcNAc(b1-4)][GlcNAc(b1-2)Man(a1-3)]Man(b1-4)GlcNAc(b1-4)GlcNAc
Outline: as §1

[3] = target: GlcNAc(b1-4)[GlcNAc(b1-6)]GalNAc
Outline: as §1

GlcNAc(b1-6)GalNAc = target: GlcNAc(b1-6)GalNAc
Outline: as §1

[4] = target: GlcNAc6S(b1-3)Gal(b1-4)GlcNAc
Outline: as §1

[5] = target: Man(a1-2)Man(a1-2)Man(a1-6)[Man(a1-3)]Man
Outline: as §1

[6] = target: Man(a1-2)Man(a1-6)[Man(a1-3)]Man(a1-6)[Man(a1-2)Man(a1-2)Man(a1-3)]Man
Outline: as §1

[7] = target: Man(a1-3)[Man(a1-6)]Man(a1-6)[Man(a1-3)]Man(b1-4)GlcNAc(b1-4)GlcNAc
Outline: as §1

[8] = target: Neu5Ac(a2-3)Gal(b1-3)GlcNAc(b1-6)GalNAc
Outline: as §1

[9] = target: Neu5Ac(a2-3)Gal(b1-3)[GlcNAc(b1-6)]GalNAc
Outline: as §1

[10] = target: Neu5Ac(a2-3)Gal(b1-4)GlcNAc(b1-3)Gal(b1-4)[Fuc(a1-3)]GlcNAc
Outline: as §1

[11] = target: Neu5Ac(a2-3)Gal(b1-4)[Fuc(a1-3)]GlcNAc(b1-3)Gal
Outline: as §1

[12] = target: Neu5Ac(a2-3)Gal6S(b1-4)[Fuc(a1-3)]GlcNAc
Outline: as §1

[13] = target: Neu5Ac(a2-6)Gal(b1-4)GlcNAc(b1-2)Man(a1-3)Man(b1-4)GlcNAc(b1-4)GlcNAc
Outline: as §1

[14] = target: Neu5Ac(a2-6)Gal(b1-4)GlcNAc(b1-6)GalNAc
Outline: as §1

[15] = target: Neu5Ac(a2-8)Neu5Ac(a2-8)Neu5Ac
Outline: as §1

Neu5Gc(a2-6)GalNAc = target: Neu5Gc(a2-6)GalNAc
Outline: as §1

B1: AT1G73650(15) (Arabidopsis thaliana), F4HRY1 (protein)
chain: MGTVLDSHFLALTAIVTVIYQFIFFVITALFKFDQVTDFAGSTNFVILAVLTLVLKASWHFRQIVLTLLVVVWGLRLGIFLLMETRILQWGEDRRFDEQRGNIVRLIIFWTLQAVWVWTVSLPLTLVNASDGGGSLKPADVIGWTMETWVFGFLIEAAADQQKLSFKNSPENRGKWCDVGVWKYSRHPNYFGEMETLLWWGIFVAASPVLEGAEYLVIFGPLFLTLLLLFVSGIPLLEASADKKHGNSGAYRSYKKTTSPLILFPRGVYGNLPGWFKTVFLFEFPFYSRNLPQEGRLQNSKEKEVKDD
glycan array binding signal (z-score) [1]: 0.047 | glycan array binding signal (z-score) [2]: -0.322 | glycan array binding signal (z-score) [3]: -0.41 | glycan array binding signal (z-score) (GlcNAc(b1-6)GalNAc): -0.154 | glycan array binding signal (z-score) [4]: -0.641 | glycan array binding signal (z-score) [5]: -0.361 | glycan array binding signal (z-score) [6]: -0.508 | glycan array binding signal (z-score) [7]: -0.566 | glycan array binding signal (z-score) [8]: 3.42 | glycan array binding signal (z-score) [9]: -0.402 | glycan array binding signal (z-score) [10]: 1.23 | glycan array binding signal (z-score) [11]: -0.714 | glycan array binding signal (z-score) [12]: -0.428 | glycan array binding signal (z-score) [13]: -0.274 | glycan array binding signal (z-score) [14]: 7.33 | glycan array binding signal (z-score) [15]: 2.92 | glycan array binding signal (z-score) (Neu5Gc(a2-6)GalNAc): 3.69
